Source: PubChem (several laboratories)
Shown are actives, neighbours in structure and some others; about 3.4% of the full set was active somewhere.
Gli-Sufu block: blocks Gli-Sufu signaling in a luciferase reporter; inhibition, % at 5 µM; Sufu-KO-LIGHT fibroblasts, Gli luciferase reporter luminescence; actives 0.74% (n = 340,000);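 active means inhibition above about 55%, limit read from the data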
H9c2 protect: modulators protecting cardiomyocytes from myocardial damage | H9c2 cardiomyocytes, H2O2 injury protection, ATPLite, 2 h | protection from H2O2 cell death, % at 20 µM | actives 0.63% (n = 360,000) | AID 588492;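 active means compounds giving at least 50% protection of heart cells from peroxide-induced death in the single-dose screen, raw or plate-pattern-corrected value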
FXN GAA850 act: activators of GAA850 frataxin (FXN) promoter; activation, % at 6 µM; HEK293 lucGAA850 FXN promoter luciferase reporter, 24 h; percent of 10 µM SAHA response; actives 0.56% (n = 360,000); AID 540364;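 active means activation above the average of all compounds screened plus 3 SD, cutoff fixed separately per campaign, cut at about 7.5% in these data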
SMARCA2 activ: activators of SMARCA2 function; MG213 cells, MMTV-luciferase reporter, dexamethasone, overnight; activation, % at 9.1 µM; actives 1% (n = 370,000); in the data active means activation above about 7.8%
COUP-TFII inh: NR2F2 (human) inhibition, primary screen; P24468; HEK293T NGFI-A luciferase reporter, luminescence; inhibition, % at 8.6 µM; actives 0.7% (n = 370,000);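 active means inhibition above a per-plate cutoff, mean inhibition of test wells between control levels plus 3 SD, cut at about 38% in these data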;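 further: cells cotransfected with COUP-TFII expression vector driving the NGFI-A reporter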
Target sequence (P24468 whole entry, looked up): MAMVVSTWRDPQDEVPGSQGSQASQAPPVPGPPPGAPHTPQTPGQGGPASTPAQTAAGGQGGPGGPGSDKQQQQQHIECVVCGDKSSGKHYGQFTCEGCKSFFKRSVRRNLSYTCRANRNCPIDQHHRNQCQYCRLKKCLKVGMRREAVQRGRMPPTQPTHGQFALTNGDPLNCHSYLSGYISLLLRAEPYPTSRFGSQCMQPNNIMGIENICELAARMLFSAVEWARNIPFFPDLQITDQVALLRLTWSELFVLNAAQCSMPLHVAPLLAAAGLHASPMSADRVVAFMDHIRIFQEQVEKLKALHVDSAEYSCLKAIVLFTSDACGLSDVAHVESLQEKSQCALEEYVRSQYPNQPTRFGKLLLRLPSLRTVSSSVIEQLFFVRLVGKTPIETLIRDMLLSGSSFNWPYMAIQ
GalR3 antagonist: human GalR3 antagonism; O60755; HEK293 GalR3-CNG cAMP membrane potential fluorescence; galR3 body fused to GalR1 C-terminus; inhibition, % at 3 µM; actives 0.44% (n = 360,000); AID 651719;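 active means inhibition above the screen-wide average plus 3 SD, cut at about 13% in these data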;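 further: forskolin and galanin both at EC90 stimulate the cells; cAMP rise reported by CNG channel membrane potential dye signal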
SMARCA2 act conf: confirmation of SMARCA2 (BRM) function activators | activation, % at 9.1 µM | actives 30% (n = 3,500) | MG213 cells, MMTV-luciferase with dexamethasone, luminescence, overnight; MG213 cells expressing E1A, Rb sequestered; DMSO wells 0%, reference activator 100% | shares compounds with SMARCA2 activ;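 active means activation above its plate's cutoff, the mean activation of tested wells plus 3 SD, cut at about 7.9% in these data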
VP16 Luc act: counter-screen for SMARCA2 activators: GAL4-VP16 luciferase reporter activation | activation, % at 9.1 µM | actives 41% (n = 3,500) | shares compounds with SMARCA2 activ | HEK293 GAL4-VP16 pG5luc reporter, luciferase luminescence; scaled: DMSO wells 0%, SAHA wells 100% | AID 686939;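 active means activation above the solvent-only control well mean plus 3 SD, averaged across control plates, cut at about 5.2% in these data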
Hits are given with their value; i = inactive; nt = no result shown; ! = repeats disagree.

SMILES	Gli-Sufu block	H9c2 protect	FXN GAA850 act	SMARCA2 activ	COUP-TFII inh	GalR3 antagonist	SMARCA2 act conf	VP16 Luc act
COc1ccc(-c2cc(C(=O)NC(Cc3cc4ccccc4[nH]3)C(=O)O)c(C)o2)cc1OC (centres undefined)	i	i	i	11	i	i	9.9	i
O=C(CCc1ccccc1)Nc1ccccc1[N+](=O)[O-]	i	i	i	8.2	i	i	15	5.3
COc1ccc(C)cc1NC(=O)c1cnc2n(c1=O)CCS2	i	i	i	9.8	i	i	i	i
Cc1ccc(-c2nc3c(Cl)cc(C(F)(F)F)cn3c2Cc2ccccc2C(F)(F)F)cc1	nt	nt	nt	i	i	i	nt	nt
CCOc1ccc(C(=O)c2ccc(OCC)c(N)c2)cc1N	i	i	i	8.6	i	i	i	6.5
COc1ccc(C(NC(=O)c2ccco2)c2ccc(OC)c(OC)c2)cc1OC	i	i	i	9.0	i	i	i	i
CC(=O)OCC1=C(C(=O)O)N2C(=O)C(NC(=O)c3ccc(COc4c(C)cccc4Cl)o3)C2SC1 (centres undefined)	i	i	i	i	i	i	nt	nt
COc1ccc(C(=O)Cc2nnc(C)s2)cc1	i	i	i	9.1	i	i	i	12
Cc1ccc(C(=O)N(C)Cc2nc3ccccc3c(=O)[nH]2)cc1NC(=O)c1ccco1	i	i	i	8.1	i	i	i	i
O=C(c1ccc(Cn2ccc([N+](=O)[O-])n2)cc1)N1CCN(Cc2ccccc2)CC1	i	i	i	i	i	i	nt	nt
COc1ccc(/C=N\NC(=O)c2ccc(=O)[nH]n2)cc1O	i	i	i	12	i	i	i	i
O=S(=O)(NCCCCCNS(=O)(=O)c1ccc(F)cc1)c1ccc(F)cc1	i	i	i	i	i	i	nt	nt
Cc1sc2nc(CN3CCCCC3)nc(Nc3ccc4c(c3)OCCO4)c2c1C	i	i	i	9.2	i	i	11	i
COc1ccc(C(=O)Nc2nc3ccccc3[nH]2)cc1OC	i	i	i	11	i	i	i	10
C=CCNC(=O)NC(=O)COC(=O)[C@H](C)NS(=O)(=O)c1c(C)c(C)cc(C)c1C	i	i	i	i	i	i	nt	nt
O=c1[nH]c(CN2CCN(S(=O)(=O)c3ccccc3C(F)(F)F)CC2)nc2sc3c(c12)CCCC3	i	i	i	12	i	i	i	i
O=C(CNC(=O)c1ccccc1)OCc1nc2ccccc2s1	i	i	i	14	i	i	i	6.3
C=CCOc1ccc2oc(=O)cc(C)c2c1	i	i	i	10.0	i	i	i	i
O=C(C[n+]1ccccc1)N/N=C/c1cc(Br)cc(Br)c1O	i	i	i	nt	nt	nt	nt	nt
COc1ccc(S(=O)(=O)N2CCOCC2)cc1NC(=O)CCCSc1ccccc1	nt	i	i	9.3	i	i	i	i
O=C(Nc1ccc(-c2nc3cccnc3s2)cc1)c1ccco1	i	i	i	8.2	i	nt	i	10
O=C(Nc1cnc2ccccn2c1=O)c1ccc(Cl)cc1Cl	i	i	i	9.0	i	i	i	i
CC1(C)CC(=O)C(CO)=C(c2cccc3ccccc23)C1=O	i	i	i	i	i	i	nt	nt
CCOc1ccc(N2CC(C(=O)Nc3cc(C)on3)CC2=O)cc1 (centres undefined)	i	i	i	i	i	i	nt	nt
Cc1cc(C)c2nc(-n3nc(C)cc3N)cc(C)c2c1	i	i	i	10	i	i	8.2	6.2
SMILES	Gli-Sufu block	H9c2 protect	FXN GAA850 act	SMARCA2 activ	COUP-TFII inh	GalR3 antagonist	SMARCA2 act conf	VP16 Luc act
COc1cccc(NC(=O)c2ccnc(N3CCC(C(=O)NCc4ccccc4OC)CC3)c2)c1	i	i	i	i	i	i	nt	nt
Cc1cccc(OCCCN2CCCCCC2)c1	i	i	i	i	i	i	nt	nt
O=S1(=O)CCN(Cc2ccncc2)CC1	nt	i	i	i	i	i	nt	nt
O=C(/C=C/c1ccccc1Cl)Nc1ccc(-c2nnc3n2CCCCC3)cc1	i	i	i	10	i	i	i	i
Cc1ccc(NC(=O)c2ccc(C)c(NC3=NC4CS(=O)(=O)CC4S3)c2)cc1C (centres undefined)	i	i	i	i	i	nt	nt	nt
O=C(CSC1=Nc2ccccc2C2=NC(Cc3c[nH]c4ccccc34)C(=O)N12)NC1CCCCC1 (centres undefined)	i	i	i	8.6	i	i	i	i
Oc1csc(Cc2nc(-c3ccc(-c4ccccc4)cc3)cs2)n1	i	i	i	i	i	i	nt	nt
CCOc1ccc(NC(=O)CCNS(=O)(=O)c2ccc3c(c2)oc(=O)n3C)cc1	i	i	i	8.0	i	i	i	i
CCc1cc2c(=O)c(-c3nc(C)cs3)coc2cc1O	i	i	i	i	i	i	nt	nt
Cc1cccc(C)c1NC(=O)c1cc(S(=O)(=O)N2CCOCC2)ccc1F	i	i	i	i	i	i	nt	nt
O=C(N/N=C/c1ccc2c(c1)OCO2)c1ccc2c(c1)OCCO2	i	i	i	10	i	i	i	i
CCCCCN(C(=O)CCC(=O)OCC(=O)Nc1cccc(CC)c1)c1c(N)n(CCCC)c(=O)[nH]c1=O	i	i	i	i	i	i	nt	nt
O=C(/C=C/c1ccccc1)Nc1cccc(C(=O)NCc2ccccc2)c1	nt	nt	nt	i	i	i	nt	nt
O=C(NCc1cccs1)C1CCCN1C(=O)Nc1ccccc1Cl (centres undefined)	i	i	i	i	i	i	nt	nt
Cc1sc(N)nc1-c1ccc2c(c1)OCCO2	i	i	i	i	i	i	nt	nt
O=C(/C=C/Nc1ccccc1F)c1ccc(Br)cc1	i	i	i	17.5	i	i	i	13.8
COc1cccc(N2CCN(C(=O)CCn3nnc4ccccc43)CC2)c1	nt	nt	nt	9.4	i	nt	i	i
C/C(N)=C(/C#N)C(=O)CSc1n[nH]c(-c2ccccc2Br)n1	i	i	i	8.6!	i	i	i	i
Cc1cc2nc(-c3cccnc3SCC(=O)NC(C)C)[nH]c2cc1C	i	i	i	11	i	i	8.4	8.9
Cc1cccc(CN2CCN(C3CN(Cc4cn(Cc5ccc(F)cc5)nn4)S(=O)(=O)C3)CC2)c1 (centres undefined)	nt	nt	nt	i	i	i	nt	nt
COC(=O)c1sc(-c2ccc(Cl)cc2)cc1NC(=O)/C=C/C(=O)O	i	i	i	9.1	i	i	i	i
Cc1c(NC(=O)C(C)OC(=O)c2cccnc2)c(=O)n(-c2ccccc2)n1C (centres undefined)	i	i	i	8.3	i	i	i	i
